Over roughly 33,000 sequences, “E-score (-0.5 to 0.5)” has its median near -0.016; the highest 2% begin near 0.32. This excerpt belongs to a sample that is enriched for the highest values.
The sequences below were run against T1, Stp1 (UniProt B3LFK1) (assay: PBM E-score (8-mer binding enrichment) (E-score (-0.5 to 0.5)); higher = stronger / more preferred TF binding). Conditions: protein concentration: 200 nM; construct: GST-full length.
T1 sequence: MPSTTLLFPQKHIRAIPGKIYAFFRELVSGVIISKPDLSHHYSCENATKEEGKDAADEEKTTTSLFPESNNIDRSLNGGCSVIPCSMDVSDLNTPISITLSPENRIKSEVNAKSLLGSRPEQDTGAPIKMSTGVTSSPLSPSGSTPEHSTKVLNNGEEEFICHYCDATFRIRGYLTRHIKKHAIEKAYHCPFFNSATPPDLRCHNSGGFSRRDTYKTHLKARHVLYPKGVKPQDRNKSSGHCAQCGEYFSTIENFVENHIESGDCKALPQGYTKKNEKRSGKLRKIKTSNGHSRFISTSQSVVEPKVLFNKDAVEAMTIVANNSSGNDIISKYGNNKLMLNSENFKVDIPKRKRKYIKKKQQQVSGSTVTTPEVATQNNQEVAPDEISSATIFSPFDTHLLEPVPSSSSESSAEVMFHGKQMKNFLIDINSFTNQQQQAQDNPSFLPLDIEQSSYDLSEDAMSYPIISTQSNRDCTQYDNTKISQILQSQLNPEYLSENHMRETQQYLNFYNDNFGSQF
In short: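 Masliner-normalised scans of fluorescent anti-GST signal were the basis for scoring. That signal came from GST-tagged yeast transcription factors applied at about 100-200 nM to double-stranded universal all-10-mer Agilent arrays on fresh or once-stripped slides. Each ungapped eight-base word, pooled with its reverse complement, received an E-score from the Universal PBM Analysis Suite.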

| Sequence | PBM E-score |
| --- | --- |
| GAACGGCA | 0.468 |
| AACTAACC | 0.117 |
| CAGCGAAA | -0.0495 |
| CATACGGG | 0.224 |
| ACGGCAAC | 0.455 |
| CCAAGCCC | -0.241 |
| CACCGTGA | -0.114 |
| TGCGGCAA | 0.412 |
| TCCGGCGA | 0.1 |
| AAGGCGTC | 0.296 |
| GAAATGCA | -0.0558 |
| GCGGCTCA | 0.461 |
| ATGGCTAG | 0.0312 |
| GATGCCGA | 0.29 |
| ACACGGCC | 0.344 |
| AATTCTCC | 0.0125 |
| ACAGTCTA | -0.00216 |
| AGGCGTTA | 0.236 |
| GGGCGGCA | 0.356 |
| ATGACTGA | -0.164 |
| AATTGCCC | 0.0223 |
| GCCTCTAA | 0.0553 |

| Sequence | PBM E-score |
| --- | --- |
| GATTAGGC | 0.02 |
| ACAGGTAG | -0.126 |
| AGCCTTTC | -0.0105 |
| CTTGGCAA | -0.119 |
| ATTCCGCA | 0.0903 |
| AACGCGCC | 0.361 |
| ATATGCCG | 0.347 |
| TGTGCCAA | 0.117 |
| CATTGCGG | 0.158 |
| ACGGTTAA | 0.0599 |
| AACACCCG | 0.151 |
| TGCGGCCA | 0.233 |
| GCACGGAC | 0.28 |
| GTCGGCAC | 0.172 |
| CACACTCA | 0.0928 |
| ACATGCCT | 0.066 |
| CGATAAGA | 0.0597 |
| CAGCCGCC | 0.0812 |
| CAATTAGG | 0.104 |
| TACGGCGA | 0.473 |
| TACACACA | 0.202 |
| ACGAGGTA | -0.0774 |

| Sequence | PBM E-score |
| --- | --- |
| AACGGCAT | 0.451 |
| GTTCTCAA | 0.2 |
| CCCGCTTA | 0.0273 |
| GACGGAAC | -0.0397 |
| GAAATGCC | 0.358 |
| AGTGCCGC | 0.477 |
| CGCGCGTC | 0.16 |
| CTAGACGA | 0.105 |
| GGCCGCAA | 0.131 |
| ATGACTTC | 0.00281 |
| AGGACGGA | -0.161 |
| AAATGCAA | 0.0071 |
| ACTCTCAG | 0.0178 |
| AGGCAATA | 0.227 |
| ATATGGGC | -0.0537 |
| AAAGCAAC | 0.0791 |
| GACTTGGC | -0.232 |
| AACGCGGA | 0.0987 |
| CAAATTGC | 0.115 |
| CGCGGCCG | 0.321 |
| TAACAGCA | 0.174 |
| ACCGGCGT | 0.0951 |

| Sequence | PBM E-score |
| --- | --- |
| ATGCGCCC | 0.158 |
| GAGCCGTA | 0.468 |
| CAGCCGCG | 0.259 |
| ACAGTGCC | 0.321 |
| CCATGCCC | -0.0806 |
| ATGGCGAA | 0.139 |
| CCTCCATA | 0.0205 |
| AGGGCACC | 0.0197 |
| CCGGCACG | 0.27 |
| GATACGGC | 0.463 |
| CCCTAGGA | -0.314 |
| AGCCACTC | 0.0834 |
| CAGCGGGA | -0.174 |
| AGCGCGCG | 0.196 |
| CCACACTA | 0.127 |
| GTGCCAAA | 0.119 |
| CGGCGGTA | 0.335 |
| AAAATGCT | 0.164 |
| AGGCGAGA | -0.0565 |
| CGGGAGAA | -0.111 |

Reference: the supplement of paper PMC3334620
